An excerpt weighted towards active compounds, which were near 27% of everything screened.
CYP2C9 inhib: human CYP2C9 inhibition. P11712. CYP2C9 Supersomes, luciferin-H conversion, luminescence. inhibition, % at 5 µM. 96,000 tested, 20% active. AID 777;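 active = blocking of liver enzyme CYP2C9 beyond about 50% at 5 µM, limit read from the data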
CYP2C19 inh: blocks human cytochrome P450 2C19. P33261. CYP2C19 Supersomes, luciferin-H EGE luminescence, 30 min. inhibition, % at 5 µM. 96,000 tested, 21% active;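 active = CYP2C19 inhibition above a set limit at 5 µM in the primary screen, cut at about 50% in these data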;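 also: plate controls were negative control wells for no effect and 2.5 mM tranylcypromine positive control for full effect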
CYP2C9 act: increases human cytochrome P450 2C9 activity. P11712. recombinant CYP2C9, luciferin-H conversion, luminescence; hits give high values; factor 1 = untreated enzyme, 0 = blocked. activation factor at 5 µM. 96,000 tested, 1.4% active. AID 1024;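 active = activation factor of 2 or more for CYP2C9 at a 5 µM dose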;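 also: 0 = sulfaphenazole-blocked wells and 1 = vehicle-only wells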
CYP2C19 act: increases human CYP2C19 enzyme activity; 96,000 tested, under 10 active; AID 1025; recombinant CYP2C19, luciferin-H EGE luminescence; hits give high values; 0 = fully inhibited enzyme, 1 = untreated enzyme; activation factor at 5 µM;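 active = activation factor of at least 2 at 5 µM in the primary screen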;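 also: 0 = wells with 2.5 mM tranylcypromine and 1 = vehicle-only wells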
Cav3 T inh: blocks human Cav3.2 T-type calcium channel | Cav3.2-expressing cells, Fluo-4 calcium fluorescence FDSS; hits give low values | AID 449739 | 100,000 tested, 4% active | B-score at 10 µM | O95180;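 active = single-dose well whose peak fluorescence ratio is a statistical outlier from its plate by either plate-standardised score or position-corrected B-score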
The depositor's hits bear a star; · = no result shown.

SMILES	CYP2C9 inhib	CYP2C19 inh	CYP2C9 act	CYP2C19 act	Cav3 T inh
CC(Oc1ccc(Cl)cc1Cl)c1nc(-c2ccccn2)no1 (stereo unspecified)	92*	96*	0.1	0	-2.2
CC1(C)OC(=O)N(c2ccccc2)C12C=Cc1cc(Br)ccc1O2 (stereo unspecified)	85*	83*	0.2	0.2	-6.2*
CCOC(=O)c1c(NC(=O)CSc2nnc(-c3ccccc3C)n2C)sc(C(C)=O)c1C	95*	84*	0.1	0.2	-3.2
COc1ccc(N2CCCn3c2nc2c3c(=O)n(Cc3ccccc3F)c(=O)n2C)c(OC)c1	27	22	0.7	0.8	-0.91
C=CCN1C(=O)C(O)(CC(=O)c2ccc(OC)cc2OC)c2cc(Br)ccc21 (stereo unspecified)	82*	63*	0.2	0.4	-2.8
Cc1nn(-c2ccccc2)c(C)c1/C=N/NC(=O)c1cc(-c2ccc(Cl)s2)[nH]n1	16	22	0.8	0.8	-3.5
CCCOC(=O)c1ccc(NC(=O)C2CCCO2)cc1 (stereo unspecified)	-4	32	1	0.7	0.0022
CCN(CC)S(=O)(=O)c1cccc(-c2nnc(SCCCC(=O)c3ccc(F)cc3)o2)c1	87*	95*	0.1	0	-4.7*
Cn1c(=O)c2cc(S(=O)(=O)Nc3cccc(F)c3)ccc2n(C)c1=O	83*	76*	0.2	0.2	0.56
O=C(Oc1ccc2c(c1)OCC2=O)c1ccccc1	-6	-9	1.1	1.1	-3
COC1(c2ccccc2)NC(=S)NN=C1c1ccccc1 (stereo unspecified)	82*	48	0.2	0.5	0.9
CCN(CC)S(=O)(=O)c1cccc(-c2nnc(SCc3nc4ccccc4s3)o2)c1	10	93*	0.9	0.1	-1.3
COC(=O)C1=C(C(=O)OC)[C@@H]2N(C)c3ccc(OC)cc3[C@@]23C[C@@H](C(=O)OC)N(C(=O)c2ccco2)C3=N1	·	·	·	·	-0.1
Cc1ccc(N(CC(=O)N2CCc3ccccc32)C2=NC(=O)CS2)cc1	67*	56*	0.3	0.4	-4.3*
CCOC(=O)c1c(NC(=O)CSc2nnc(-c3ccco3)o2)sc(C)c1C	48	21	0.5	0.8	-3
N#Cc1cn(CC(=O)N2CCCC2)c2ccccc12	13	24	0.9	0.8	0.97
CC(=C/c1ccccc1)/C=N/n1c(-c2ccco2)n[nH]c1=S	26	17	0.7	0.8	-2.8
Cn1c(N)c(C(=O)COC(=O)c2ccco2)c(=O)n(C)c1=O	10	6	0.9	0.9	0.26
O=C1CC(=O)CC(c2ccccc2Cl)C1	·	·	·	·	0.23
CCOC(=O)c1sc2ncn(C(C)C(=O)OCC)c(=O)c2c1C (stereo unspecified)	75*	81*	0.3	0.2	-0.31
COc1ccc(-c2ccc(C#N)c(SCC(=O)OCc3ccccc3)n2)cc1OC	92*	22	0.1	0.8	-0.43
COc1ccccc1-n1c(SCC(=O)N2CCCC2)nc2cccnc21	-6	-8	1.1	1.1	0.19
Oc1ccc2[nH]cnc2c1CN1CCCCC1	-15	9	1.1	0.9	0.65
COCCNC(=O)C1c2ccccc2C(=O)N(CCOC)C1c1ccc(F)cc1 (stereo unspecified)	-10	-16	1.1	1.2	0.53
COc1ccc(OCC(=O)NC(=S)Nc2ccc(N3CCOCC3)c(Cl)c2)cc1	32	-2	0.7	1	-1.3
SMILES	CYP2C9 inhib	CYP2C19 inh	CYP2C9 act	CYP2C19 act	Cav3 T inh
Cc1c(C(=O)c2ccc(Cl)c(Cl)c2)cnc2cc3c(cc12)OCO3	·	·	·	·	-0.63
O=C(NCc1ccc2c(c1)OCO2)C1CCCN1C(=O)Nc1cccc(Cl)c1 (stereo unspecified)	41	35	0.6	0.7	-0.054
Cc1cnc(C(=O)OCC(=O)Nc2cccc(Cl)c2)cn1	-2	40	1	0.6	0.21
Cn1nc(-c2ccc(N3CCCCC3)c(NC(=O)c3ccco3)c2)c2ccccc2c1=O	96*	59*	0	0.4	-0.067
Cc1ccc(NC(=O)C2CCCN(S(=O)(=O)c3c(C)noc3/C=C/N(C)C)C2)cc1F (stereo unspecified)	15	0	0.9	1	-0.024
CC(C)(C)c1ccc(CN2C3=NCCCN3c3ccccc32)cc1	·	·	·	·	-6.3*
CCN(Cc1cc2ccc(C)cc2[nH]c1=O)C(=O)c1ccncc1	41	68*	0.6	0.3	0.49
Cc1nc(N)c(C#N)c(-c2ccccc2Cl)c1C	-29	10	1.3	0.9	0.87
CC(C)CN1C(=O)NC(NC(=O)c2ccco2)(C(F)(F)F)C1=O (stereo unspecified)	16	56*	0.8	0.4	0.75

From PubChem BioAssay
